An excerpt weighted towards active compounds, which were near 3.9% of everything screened.
PHOSPHO1 inh = PubChem AID 1565; recombinant PHOSPHO1, absorbance phosphatase assay; inhibition, % at 13.3 µM; 290,000 tested, 1.1% active; in the data active = inhibition above about 60%
Target sequence (Q8TCT1 whole entry, looked up): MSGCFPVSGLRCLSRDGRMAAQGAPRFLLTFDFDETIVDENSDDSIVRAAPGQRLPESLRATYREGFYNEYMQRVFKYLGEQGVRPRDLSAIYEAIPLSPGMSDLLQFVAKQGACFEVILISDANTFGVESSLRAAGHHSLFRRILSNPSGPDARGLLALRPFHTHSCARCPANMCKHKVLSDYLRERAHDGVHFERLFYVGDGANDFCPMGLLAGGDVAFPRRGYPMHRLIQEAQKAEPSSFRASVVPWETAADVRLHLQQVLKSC
TPT1 inhibitor = Candida albicans TPT1 enzyme inhibitors, primary screen, biochemical, fluorescence polarization | tRNA 2'-phosphotransferase TPT1 (Candida albicans SC5314) | recombinant caTPT1, FP RNA substrate dephosphorylation | inhibition, % at 5 µM | 300,000 tested, 0.81% active;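 active = inhibition above the mean of all tested compounds plus 3 SD, set per screening campaign, cut at about 24% in these data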
WT yeast gro inh = growth inhibition of WT strain, primary screen, mitochondrial fusion inhibitor project, WT and mutant strains, chemical genetic; AID 1362, 2008; mitochondrial fusion phenotypic screen; 190,000 tested, 2.1% active; inhibition, % at 10 µM; in the data active = inhibition above about 58%; tested in S. cerevisiae
Platelet DG rel = inhibitors of platelet dense granule secretion, primary screen, cell-based, MLPCN, human platelets. human platelet-rich plasma, SFLLRN dense granule ATP release, luminescence. inhibition, %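 (compounds screened at 7.5 µM in platelet-rich plasma)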. 300,000 tested, 0.22% active. AID 1663, 2009;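 active = mean replicate score, as percent of positive control, at or above 50; inconclusive = mean below 50 but at least one replicate at or above 50; inactive = mean and every replicate below 50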
SKKanGAS inh = S. pyogenes SKKanGAS growth inhibitors in kanamycin, primary screen, streptokinase expression inhibitor project, SKKanGAS strain, BacTiter-Glo luminescence | 6 h | inhibition, % at 7.5 µM | 300,000 tested, 1.3% active | AID 1662, 2009;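 active = mean replicate score, as percent of positive control median, at least 50; inconclusive = mean below 50 but one replicate at or above 50; inactive = mean and every replicate below 50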;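 note: strain carries kanamycin resistance gene driven by streptokinase promoter and grows in 40 µg/ml kanamycin; loss of luminescence reflects streptokinase promoter inhibition or plain growth inhibition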
Rtt109 HAT inh = inhibitors of C. albicans Rtt109/Vps75 HAT, primary screen, biochemical, ThioGlo CoA-SH fluorescence, plate reader; Histone acetyltransferase RTT109 (Candida albicans (strain SC5314 / ATCC MYA-2876)), …; purified Rtt109/Vps75, 4 h; inhibition, % at 34.9 µM; 330,000 tested, 0.16% active; AID 540336, 2011;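 active = inhibition of at least 50% in every replicate; inconclusive = best replicate reaches 50% inhibition but some replicates fall short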
Large screens that a line does not name were inactive.

CCCc1cc(CN(C)C(=O)CC2C(=O)NCCN2Cc2ccccc2C)[nH]n1 (stereo not drawn)	none (no result: WT yeast gro inh)
Cc1cc(NC(=O)C2CCCCC2)nc2c1c(=O)oc1ccccc12	WT yeast gro inh 80.5
CN(C(=O)c1ccc2c(c1)OCO2)C1CCS(=O)(=O)C1 (stereo not drawn)	none (no result: PHOSPHO1 inh, WT yeast gro inh)
C=CC[n+]1c(-c2ccccc2)csc1NC(C)(C)C	none
CCOC(=O)COc1ccccc1/C=C\[N+](=O)[O-]	WT yeast gro inh 68.6
COc1ccc(/C=N/n2c(C)nc3c([nH]c4ccccc43)c2=O)cc1CN1CCCC(C)(C)C1	SKKanGAS inh 70 (no result: WT yeast gro inh)
O=C(OCc1ccc(COC(=O)c2ccc(O)cc2)cc1)c1ccc(O)cc1	SKKanGAS inh 58 (no result: WT yeast gro inh)
CC1CCN(C(=O)CN2C(=O)C(=O)N(C(C)C)C2=O)c2ccccc2S1 (stereo not drawn)	none (no result: PHOSPHO1 inh, TPT1 inhibitor, WT yeast gro inh, Platelet DG rel, SKKanGAS inh)
C/C(CCc1ccc2c(c1)OCO2)=N\N=C(/N)SC1CC(=O)N(c2ccc(Cl)cc2)C1=O (stereo not drawn)	WT yeast gro inh 65 (no result: Rtt109 HAT inh)
COc1cc(OC)cc(-c2c(-c3cccs3)c3cc(-c4cnc(OC)nc4)ccc3n2C)c1	none (no result: PHOSPHO1 inh, TPT1 inhibitor, WT yeast gro inh, Platelet DG rel, SKKanGAS inh)
COc1ccc(CN(C)C(=O)c2ccc(NS(=O)(=O)c3ccc(C)c([N+](=O)[O-])c3)cc2)c(OC)c1OC	none (no result: PHOSPHO1 inh, WT yeast gro inh)
C=CCn1c(COc2ccc(Cl)cc2)nnc1SCc1ccc(C#N)cc1	PHOSPHO1 inh 88
O=C1N(c2ccccc2)CCN1c1ccccc1	none (no result: WT yeast gro inh)
CC1(C)Cc2ccccc2-c2c1c(=O)n(Cc1ccccc1)c1nnnn21	SKKanGAS inh 60
Cc1sc2ncnc(N/N=C/c3ccc(O)cc3)c2c1C	none
O=C(Nc1ccc2c(c1)OCCO2)C1CCN(C(=O)c2ccc([N+](=O)[O-])cc2)CC1	PHOSPHO1 inh 66.2
C=CCn1c(SCC(=O)N(CC)C2CCS(=O)(=O)C2)nc2scc(-c3ccccc3)c2c1=O (stereo not drawn)	none (no result: PHOSPHO1 inh, TPT1 inhibitor, WT yeast gro inh, Platelet DG rel, SKKanGAS inh)
S=C1NCCc2ccc(Cl)cc2C1c1ccccc1Cl (stereo not drawn)	WT yeast gro inh 68
COc1ccc2ccc(=O)oc2c1CC(=O)C(C)C	none (no result: PHOSPHO1 inh, TPT1 inhibitor, WT yeast gro inh, Platelet DG rel, SKKanGAS inh)
Cc1sc2nc(COC(=O)c3cccc(OC(F)F)c3)[nH]c(=O)c2c1C	none (no result: WT yeast gro inh)
COc1ccccc1CC(=O)N(CCC1=CCCCC1)c1c(N)n(Cc2ccccc2)c(=O)[nH]c1=O	none (no result: PHOSPHO1 inh, WT yeast gro inh)
Cc1c(NC(=O)CSC2=C(C#N)C(c3ccccc3F)CC(=O)N2)c(=O)n(-c2ccccc2)n1C (stereo not drawn)	SKKanGAS inh 96
COC(=O)c1c(NC(NC(C)=O)C(Cl)(Cl)Cl)sc2c1CCCC2 (stereo not drawn)	none
O=C(COC(=O)CNC(=O)c1ccccc1Cl)Nc1ccccc1Cl	none (no result: PHOSPHO1 inh, TPT1 inhibitor, WT yeast gro inh, Platelet DG rel, SKKanGAS inh)
CC(C)COC(=O)n1c(SCC(N)=O)nc2ccccc21	none (no result: WT yeast gro inh)
Cc1ccccc1OCc1nc2ccc(S(=O)(=O)N3CCOCC3)cc2[nH]1	PHOSPHO1 inh 98 (no result: SKKanGAS inh)
CCOC(=O)C1=CNS(=O)(=O)NC1c1ccc2ccccc2c1 (stereo not drawn)	none (no result: PHOSPHO1 inh, TPT1 inhibitor, WT yeast gro inh, Platelet DG rel, SKKanGAS inh)
Cc1cc(C(=O)OCC(=O)N(C)c2ccccc2)c(C)o1	none (no result: PHOSPHO1 inh, TPT1 inhibitor, WT yeast gro inh, Platelet DG rel, SKKanGAS inh)
O=C(Nc1nnc(C2=COCCO2)o1)c1cccc(F)c1	SKKanGAS inh 63.0 (no result: WT yeast gro inh)
O=C(c1cccc(Cl)c1)N1CCCC(c2ccc(Cl)cc2)=N1	WT yeast gro inh 78.4
CC12CCC(C(=O)N(CSC(=S)N/N=C\c3ccccc3O)C1=O)C2(C)C (stereo not drawn)	SKKanGAS inh 108
Oc1c(Br)cc(Br)cc1CNc1cnc2ccccc2c1	SKKanGAS inh 61.3 (no result: WT yeast gro inh)
O=c1[nH]cnc2c1c(-c1ccccc1)cn2-c1ccccc1	none (no result: WT yeast gro inh)
CC(C)N(C(=O)Cn1cc(S(=O)(=O)CC(=O)Nc2ccccc2)c2ccccc21)C(C)C	none (no result: WT yeast gro inh)
Cc1ccc(OCc2nnc(SCC(=O)C(C)(C)C)n2Cc2ccco2)cc1	PHOSPHO1 inh 61
Cc1ccc(NC(=O)c2nc(S(=O)(=O)Cc3ccccc3C)ncc2Cl)cc1C	SKKanGAS inh 68 (no result: WT yeast gro inh)
CC(=O)Oc1ccc2c(=O)c(-c3nc4ccccc4s3)coc2c1	Platelet DG rel 61
CCCCNC(=S)N1CCN(Cc2ccc3c(c2)OCO3)CC1	none
COCCCN1C(=O)C(=O)/C(=C(/O)c2ccc(S(=O)(=O)N3CCCCC3)cc2)C1c1ccc(O)cc1 (stereo not drawn)	none (no result: WT yeast gro inh)
C=CCn1c(COc2ccccc2)nnc1SCC(=O)N/N=C/c1cc(Cl)ccc1O	SKKanGAS inh 63
CC(=O)c1c(C)[nH]c(C(=O)CN2CCN(S(=O)(=O)c3ccccc3)CC2)c1C	none (no result: PHOSPHO1 inh, TPT1 inhibitor, WT yeast gro inh, Platelet DG rel, SKKanGAS inh)

Bioassay records deposited in PubChem by several laboratories.
